Most compounds without a hit are left out; they make up all but 2.9% or so of the library.
cytoskel mod: modifiers of F-actin cytoskeleton organization, primary screen, imaging, HUVEC, phalloidin staining, high-content imaging. HUVEC TNFa F-actin phalloidin imaging. inhibition, % at 2 µM. 91,000 tested, 0.18% active. AID 836, 2007;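 active = inhibition above the batch mean plus 3 SD and confirmed as a hit by visual image inspection, cut at about 30% in these data, passing the limit was not always enough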
E-sel TNF inh: E-selectin induction blockers in HUVEC – imaging, immunofluorescence, high content, primary screen. HUVEC TNFa-induced E-selectin immunofluorescence. inhibition, % at 2 µM. 120,000 tested, 0.71% active;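 active = inhibition above the batch mean plus 3 SD, and confirmed as a hit on visual image review, cut at about 43% in these data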
Calb biofilm kill: clotrimazole potentiators killing Candida biofilms, primary screen, with clotrimazole, Alamar Blue | C. albicans biofilm + clotrimazole | inhibition, % at 6 µM | 85,000 tested, 0.14% active | AID 834, 2007;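 active = inhibition above 20%; inactive = inhibition below 20%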;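 note: preformed 24 hr biofilms exposed to compound for 48 hr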
ERa coact pot: enhancers of ERα–SRC-1 coactivator binding, primary screen, biochemical, TR-FRET, ERα LBD, low estradiol. Estrogen receptor (Homo sapiens), P03372. TR-FRET ERalpha-LBD/SRC-Cy5 coactivator binding, 2 h; 100 = basal binding, no effect. coactivator binding (% of control), % at 25.6 µM. 86,000 tested, 1.3% active. AID 639, 2007; in the data active = activity above about 200%;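 note: binding measured in presence of low estradiol as agonist stimulus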
ERa SRC1 inh: ERα–SRC-1 coactivator interaction inhibitors, primary screen, biochemical, TR-FRET, ERα LBD, estradiol-bound | TR-FRET ER-alpha LBD / SRC-1 peptide | inhibition, % at 25.6 µM | 86,000 tested, 1.7% active; in the data active = inhibition above about 50%
ERb coact inh: inhibitors of ERβ-SRC1 coactivator interaction, primary screen, biochemical, TR-FRET, ERβ LBD, SRC-1 peptide; AID 633, 2007; TR-FRET ER-beta LBD / SRC1-Cy5 peptide binding; receptor agonist-loaded with 1 µM estradiol; 86,000 tested, 1.3% active; Estrogen receptor beta (Homo sapiens), Q92731; inhibition, % at 25.6 µM;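 active = compounds whose percent inhibition of the receptor-coactivator binding signal exceeds about 50% in the single-dose screen, limit read from the data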
Target sequence (Q92731 whole entry, looked up, the tested form may be a part): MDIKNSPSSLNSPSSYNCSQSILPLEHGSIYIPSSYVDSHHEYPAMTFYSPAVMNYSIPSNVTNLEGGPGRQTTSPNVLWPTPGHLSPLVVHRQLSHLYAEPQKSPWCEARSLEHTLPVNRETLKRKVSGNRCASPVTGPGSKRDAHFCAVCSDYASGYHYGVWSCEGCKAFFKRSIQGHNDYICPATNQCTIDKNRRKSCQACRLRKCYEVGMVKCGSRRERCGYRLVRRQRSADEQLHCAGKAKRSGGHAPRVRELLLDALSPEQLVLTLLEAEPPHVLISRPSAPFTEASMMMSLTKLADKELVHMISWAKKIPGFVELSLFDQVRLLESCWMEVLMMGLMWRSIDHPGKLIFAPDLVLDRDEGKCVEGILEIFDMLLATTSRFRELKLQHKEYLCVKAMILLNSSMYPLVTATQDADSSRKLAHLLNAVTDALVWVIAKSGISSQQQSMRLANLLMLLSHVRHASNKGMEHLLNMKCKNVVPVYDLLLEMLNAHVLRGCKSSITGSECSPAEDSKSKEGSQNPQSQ
Large screens that a line does not name were inactive; [ ] = dose if it differs, or a comment.

O=C(Nc1nc(-c2cc3ccccc3oc2=O)cs1)c1ccco1	ERa coact pot 279.8[fluorescence artefact?] (no result: cytoskel mod)
Cc1onc(-c2ccccc2)c1C(=O)Nc1cccc2nsnc12	ERa coact pot 266
CCOC(=O)CN(C(=O)CSc1nnc(CNc2ccc(F)cc2)n1CC)c1ccc(F)cc1	ERa coact pot 223
CC(C)NC(=O)CN1CCC(c2ccccc2)C(O)C1 (stereo not given)	none (no result: cytoskel mod, Calb biofilm kill, ERa coact pot, ERa SRC1 inh, ERb coact inh)
CSc1nc(NCCOCCO)c2sc3nc(-c4ccco4)c4c(c3c2n1)CCC4	ERa SRC1 inh 79.0, ERb coact inh 76.0[fluorescence artefact?] (no result: cytoskel mod)
Cc1nnc(NC(=O)c2c(-c3ccccc3)noc2C)s1	none
CCOc1cccc(C(=O)Nc2cccc(-c3nnc(-c4ccc(C)cc4)o3)c2)c1	ERa SRC1 inh 68[fluorescence artefact?], ERb coact inh 60[fluorescence artefact?]
Cc1ccc(NC(=S)N(Cc2cccs2)Cc2cc3cccc(C)c3[nH]c2=O)cc1	none (no result: cytoskel mod, Calb biofilm kill, ERa coact pot, ERa SRC1 inh, ERb coact inh)
O=C(CC(NC(=O)c1ccccc1)c1ccccc1)Nc1cccc2ccccc12 (stereo not given)	none (no result: cytoskel mod, Calb biofilm kill, ERa coact pot, ERa SRC1 inh, ERb coact inh)
Cc1cc2ccccc2n1CCNC(=O)c1ccc(S(=O)(=O)N2CCCCC2)cc1	ERa coact pot 348[fluorescence artefact?]
Cn1cccc1-c1nc2ccc(NC(=O)c3ccco3)cc2[nH]1	none
COCCN(C(=O)c1ccccc1OC1CCN(S(C)(=O)=O)CC1)C(C)C	none (no result: cytoskel mod, Calb biofilm kill, ERa coact pot, ERa SRC1 inh, ERb coact inh)
O=C(Nc1ccc(Cl)c(Cl)c1)OCCNC(=O)c1cccc(Cl)c1	none
O=C(Cc1cccs1)NCCn1ccc2ccccc21	none (no result: cytoskel mod)
Cc1cc(C)n2nc(SCc3cc(=O)oc4cc(O)ccc34)nc2n1	ERa SRC1 inh 58, ERb coact inh 62[fluorescence artefact?]
CCN(CC)S(=O)(=O)c1ccc(C)c(NC(=O)CNCCN(C(C)C)C(C)C)c1	none (no result: cytoskel mod, Calb biofilm kill, ERa coact pot, ERa SRC1 inh, ERb coact inh)
CCOc1ccc(/C=N/OC(C)C(=O)NCc2ccc3c(c2)OCO3)cc1 (stereo not given)	none (no result: cytoskel mod, Calb biofilm kill, ERa coact pot, ERa SRC1 inh, ERb coact inh)
CNc1cccccc1=S	ERa SRC1 inh 96[fluorescence artefact?]
O=C(CSc1ncnc2c1oc1ccccc12)NCc1ccc(F)cc1	ERa coact pot 783.9[fluorescence artefact?], ERb coact inh 56.9[fluorescence artefact?]
COc1ccc(OC)c(NC(=O)C2CCCN(S(=O)(=O)c3c(C)noc3C)C2)c1 (stereo not given)	none (no result: E-sel TNF inh)
O=C(Nc1ccc(S(=O)(=O)Nc2ncccn2)cc1)c1ccco1	none (no result: Calb biofilm kill, ERa coact pot, ERa SRC1 inh, ERb coact inh)
CCCCn1c(NC(=O)CC)c(C#N)c2nc3ccccc3nc21	ERa coact pot 221[fluorescence artefact?], ERa SRC1 inh 72
Cc1cc(SCC(=O)c2cc3ccccc3o2)nc2ccccc12	ERa coact pot 228.0[fluorescence artefact?]
O=c1c2ccccc2nnn1CSc1nnc(-c2cccnc2)n1-c1ccccc1F	none (no result: E-sel TNF inh)
Fc1ccc(CSc2ncnc3c2oc2ccccc23)cc1	ERb coact inh 56.1[fluorescence artefact?] (no result: cytoskel mod, E-sel TNF inh)
Cn1ccnc1SCC(=O)Nc1cccc([N+](=O)[O-])c1	none (no result: cytoskel mod, Calb biofilm kill, ERa coact pot, ERa SRC1 inh, ERb coact inh)
COC(=O)c1ccc(CNC(=O)COC(=O)c2ccc(N(C)C)cc2)cc1	none (no result: cytoskel mod, Calb biofilm kill, ERa coact pot, ERa SRC1 inh, ERb coact inh)
N#Cc1c(N)nc(SCc2ccccn2)c(C#N)c1-c1cccs1	ERa coact pot 373.2[fluorescence artefact?]
Cc1ccc(-c2cc(NC(=O)CCl)n(-c3ccccc3)n2)cc1	E-sel TNF inh 86
COc1ccc(NC(=O)/C(Cl)=C(/Cl)S(=O)Cc2ccc(Cl)cc2)cn1 (stereo not given)	E-sel TNF inh 100 (no result: cytoskel mod, Calb biofilm kill, ERa coact pot, ERa SRC1 inh, ERb coact inh)
COc1ccc(N(CC(=O)Nc2ccc3c(c2)OCO3)S(C)(=O)=O)c(OC)c1	E-sel TNF inh 64.5
Cc1cc(C(=O)CSc2nc3ccccc3c(=O)n2C)c(C)n1Cc1ccc2c(c1)OCO2	ERa coact pot active[fluorescence artefact?]
O=C(O)c1ccc2c(c1)OCCO2	ERa SRC1 inh 77.1[fluorescence artefact?]
COC(=O)c1ccc(CSc2nc(C)nc3sc(C)c(C)c23)o1	ERa SRC1 inh 55.4 (no result: E-sel TNF inh)
CCOC(=O)CN(C(=O)CSc1nnc(CNc2ccc(C)cc2C)n1CC)c1ccccc1	none
COc1ccc(Cl)cc1NC(=S)Nc1ccccc1C	none (no result: cytoskel mod, Calb biofilm kill, ERa coact pot, ERa SRC1 inh, ERb coact inh)
COc1ccc(-n2c(-c3ccc(F)cc3)cnc2SCC(=O)NCc2ccco2)cc1	none
COc1ccc2nc(NC(=O)C3CCCN(S(=O)(=O)c4c(C)noc4C)C3)sc2c1 (stereo not given)	ERb coact inh 83.5[fluorescence artefact?] (no result: cytoskel mod)

Screens deposited in PubChem BioAssay by several laboratories.
